SMILES strings stand for the structures. In all, about 13,000 compounds were measured (“IFI”: median about 4, highest 2% from about 17 on). The sample as a whole holds a higher share of the highest values than the screen did.

This experiment is described as follows: GSK_TCMDC: Inhibition Frequency Index (IFI). The number of non-kinase HTS assays where a compound showed > 50 % inhibition, expressed as a percentage of the number of such assays in which the compound was tested. The experiment is classed as functional.
Turning to `N=C(N)NC(=O)Nc1ccc(Cl)c(Cl)c1`, the IFI came out at 1.52%. With `Cc1ccc(NC(=O)Nc2ccc(Cl)c(C(F)(F)F)c2)cc1-c1ccc(C(=O)NCCN2CCOCC2)cc1`, the IFI stood at 13.2%.

Consider `CC(C)Oc1cc2c(cc1NS(=O)(=O)c1ccc(-c3ccc(Cl)cc3)cc1)CCN(C)CC2`, for which the IFI was found to be 12.4%. To `CCN(CC)CCNC(=O)/C(=C/C=C/c1cc2cc(Cl)c(Cl)cc2[nH]1)OC` belongs 7.63%; to `COc1ccc(-c2cccc(NC(=O)c3cccc(C#N)c3)c2)cc1CN1CCC(O)CC1`, 0%. `COc1ccc(Cc2nc(/N=C(\N)Nc3ccccc3)ccc2OC)cc1` came in with an IFI of 22.6%.

Consider `CCN(CC)CCN(Cc1ccc(-c2ccc(C(F)(F)F)cc2)cc1)C(=O)Cn1c(CCc2cccc(F)c2F)cc(=O)cc1-c1ccccc1`, for which the IFI was found to be 11.3%. `Fc1ccc2[nH]c(-c3cccc(-c4ccc(CN5CCC(CCN6CCCCC6)CC5)cc4)c3)nc2c1` had an IFI of 8.33%. `ON=C1c2cc(OCCN3CCCCC3)c(Cl)cc2-c2cc(Cl)c(OCCN3CCCCC3)cc21` displayed an IFI of 9.42%. Take `N#Cc1ccc(NC(=O)Nc2ccc(OC(F)(F)F)cc2)cc1`: the IFI came to 20.5%. The compound `Cc1nn(-c2cccc(C(F)(F)F)c2)c2sc(C(=O)NC3CCN(C(C)C)CC3)cc12` had an IFI of 10%. In turn, `CC(Cc1ccc(OCCCCOc2ccccc2)cc1)NCCc1ccc(Oc2ccccc2)cc1` (centres undefined) came in with an IFI of 18.2%.

Compound `CSc1ccc2ccccc2c1CNCCCCCCNCc1c(SC)ccc2ccccc12` came in with an IFI of 12.3%. With `CC(=NNC(S)=Nc1ccccc1Cl)c1ccccn1`, the IFI was determined as 6.57%. For `Cc1nc2nc(N)nc(N)c2c(C)c1Cc1ccc([N+](=O)[O-])cc1` the value was 1.6%; for `Cn1c(Nc2cc(C(C)(C)C)on2)nc2cc(Nc3ccnc(Nc4ccc(CS(C)(=O)=O)cc4)n3)ccc21`, 0.95%; for `N=C(NCCCc1ccccc1)c1cccc(C(=N)NCCCc2ccccc2)n1`, 1.47%. For `Fc1ccc2[nH]c(-c3cccc(-c4ccc(CNCc5ccccc5)cc4)c3)nc2c1` the value was 8.57%; for `CCN1CCC(N(Cc2ccc(-c3ccc(C(F)(F)F)cc3)cc2)C(=O)Cn2c(SCc3ccc(F)cc3)nc(=O)c3c2CCC3)CC1`, 12.5%.

`FC(F)(F)COc1ccc2ccccc2c1CNCCCCCCNCc1c(OCC(F)(F)F)ccc2ccccc12` displayed an IFI of 14.9%. `O=c1c(NCCCN(Cc2ccc(F)cc2)c2ccccn2)c(NCc2ccncc2)c1=O` had an IFI of 0.7%.

Compound `Cc1cc(=NN=Cc2ccc(Cl)cc2)c2cccc(C)c2[nH]1` yielded an IFI of 1.45%. `CC1(C)N=C(N)N=C(N)C1c1ccc(Cl)c(Cl)c1` (centres undefined): the IFI was determined as 1.43%. To `Cc1cc(N2CCCC2)nc(Nc2ccc(NC(=O)COc3ccccc3)cc2)n1` belongs 22.2%. For `O=C(NC1CCN(CC2(c3ccccc3F)CCCC2)CC1)c1cc[nH]n1`, the IFI was determined as 0%. For the compound `Cc1c(Cl)cccc1S(=O)(=O)Nc1cccc(CCN2CCC(N3CCCCC3)CC2)c1`, the IFI turned out to be 14.3%.

`CC(Cc1ccc(OCCN2CCN(c3ccc(Cl)cc3)CC2)cc1)NCC(O)c1cccc(C(F)(F)F)c1` (centres undefined) came in with an IFI of 18.1%. For `CN1CCN(CC2(Nc3nccc(NCCc4cn(C)c5ccccc45)n3)CCCCC2)CC1` the value was 14.3%.

`C[C@H](Cc1ccc(OCCCCCCOc2ccc(C[C@@H](C)N[C@H](C)c3ccccc3)cc2)cc1)NC[C@H](O)c1cccc(Cl)c1` showed an IFI of 19.6%. `C#CCCOc1ccc2ccccc2c1CNCCCCCCNCc1c(OCCC#C)ccc2ccccc12` came in with an IFI of 12.8%.

`Cc1ccc(NC(=O)Nc2cccc(Cl)c2)cc1-c1ccc(C(=O)Nc2ccncc2)cc1` returned an IFI of 25.4%. For the compound `CCCCCCN1CCCN(Cc2ccc(C(=O)Nc3ccc(Cl)cc3)cc2)CC1`, the IFI was 15.2%. The compound `COc1ccc2c(CNCCCCCCNCc3c(OC)ccc4cc(OC)ccc34)c(OC)ccc2c1` came in with an IFI of 7.38%. `COc1cccc(NC(=O)Nc2ccc(-c3oc(C(=O)NCC(c4ccccc4)N(C)C)cc3-c3ccncc3)cc2)c1` (centres undefined) registered an IFI of 6.85%. For `Cn1ncc2ccc(Nc3nccc(-c4ccc5c(c4)c(N)nn5C)n3)cc21` the value was 17.8%. `C=CCC1OC(=O)c2cc(OC)cc(OC)c21` (centres undefined) registered an IFI of 33.6%. `[O-][s+]1nc(NCCCN(Cc2cccs2)c2ccccn2)c(NCc2ccccc2)n1` (centres undefined) had an IFI of 4.83%. `Cc1cccc(C)c1N1CCN(C2CCC(NC(=O)c3cc4ccccc4[nH]3)CC2)CC1` (centres undefined) yielded an IFI of 13.2%. `Nc1c2ccccc2nc2ccc(Cl)cc12` registered an IFI of 9.03%. For `Nc1nc(N)c2c3c(ccc2n1)NCCC3` the value was 2.48%; for `CS(=O)(=O)CCNCc1nc(-c2ccc3c(Nc4ccc(Cl)cc4F)ccnc3c2)cs1`, 7.69%; for `CCCCN(CCCC)CCCN(CCCN(CCCC)CCCC)c1cc(C)nc(Nc2ccc3cc(Br)ccc3c2)n1`, 15.2%.

`O=C(NCC1CCN(CCN2CCC(c3cn(CCO)c4ccccc34)CC2)CC1)c1ccc(-c2ccc(C(F)(F)F)cc2)cc1` showed an IFI of 10%. As to `COc1ccc(CNC(=O)Nc2cc3cc(-c4ccc(CN5CCCC5)cc4)ccc3n3c(C)nnc23)cc1`, the IFI was found to be 13.5%. The compound `COc1ccc(CCNCCCCNCCc2ccc(OC)c3ccccc23)c2ccccc12` gave an IFI of 13.9%.

`CN1CCN(CC2(Nc3nccc(NCc4ccc(Cl)cc4Cl)n3)CCCCC2)CC1` gave an IFI of 35.7%. Consider `CCCOc1c(CCNCCCCNCCc2ccc3ccccc3c2OCCC)ccc2ccccc12`, for which the IFI worked out at 14.7%. On to `CCn1cc(-c2nc(-c3cc(OC)cc(OC)c3)no2)c(=O)c2ccccc21`, for which the IFI was 4.35%.

In turn, `O=C(Nc1ccc(F)cc1)c1cnc(N2CCN(c3ccncc3)CC2)c(Cl)c1` registered an IFI of 8.51%.

With `O=C(NCCc1cccc(Cl)c1Cl)c1ccc(N2CCN(c3ccncc3)CC2)nc1`, the IFI stood at 10.4%. For `CC(CN1CCN(C)CC1)C(=O)Nc1ccc(-c2cccc(-c3nc4cc(F)ccc4[nH]3)c2)cc1` (centres undefined) the value was 2.78%. Turning to `O=C(Cc1ccc(-c2ccccc2)cc1)N[C@H]1CCN(Cc2ccc(OCCCN3CCCCC3)cc2)C1`, the IFI is 7.53%. Regarding `Oc1ccc(CCNc2nc(N/N=C/c3ccc(Cl)cc3)nc(N3CCNCC3)n2)cc1`, the IFI turned out to be 0.75%.

Consider `NC(=O)c1ccc(C(=O)Nc2cccc(-c3ccc(-c4nc5cc(C(F)(F)F)ccc5[nH]4)cc3)c2)cc1`, for which the IFI stood at 2.59%. For the compound `Cc1cccc2nc(-c3ccc(-c4cccc(CNCc5ccccc5)c4)s3)[nH]c12`, the IFI was 4.81%. `Cn1c(=O)c2cc(C(=O)NCCCN3CCCCCC3)sc2c2ccccc21` yielded an IFI of 3.23%. To `COc1cc(C)cc(CN2CCC(Cc3ccccc3)CC2)c1O` belongs 0.84%; to `CC(=O)Nc1ccc(Cl)c(Cl)c1`, 0%; to `N#Cc1cccc(Nc2nccc(NCC(O)c3ccccc3C(F)(F)F)n2)c1` (centres undefined), 19.2%.

`O=C(Nc1cccc(C(F)(F)F)c1)Nc1ccc(Cl)c(Cl)c1`: the IFI was 16.1%. For the compound `COc1ccc(NC(=O)Nc2ccc(Nc3nc(C)cc(N4CCCC4)n3)cc2)cc1`, the IFI stood at 11.8%. `COc1ccc(NC(=O)Nc2ccc(C)c(-c3ccc(C(=O)Nc4ccncc4)cc3)c2)cc1` had an IFI of 25.4%. Turning to `O=C(Nc1ccc(Cl)c(Cl)c1)Nc1ccccc1N1CCNCC1`, the IFI was determined as 15%.

In turn, `Cc1cc(NCCc2ccccc2)nc(NC(=N)Nc2cccc([N+](=O)[O-])c2)n1` had an IFI of 6.21%. Compound `CCN1CCC(N(Cc2ccc(-c3ccc(C(F)(F)F)cc3)cc2)C(=O)Cn2nc(C)c(=O)cc2SCc2ccc(F)cc2)CC1` had an IFI of 19.6%. Take `CC(C)CCN1CCC(Oc2ccc(NC(=O)c3cccs3)cc2Cl)CC1`: the IFI is 8.06%. Compound `CN(C)CCNCc1cccc(-c2ccc3c(Nc4cc(O)c(Cl)cc4F)ccnc3c2)c1` displayed an IFI of 3.68%. `C[C@H]1CN(Cc2ccc(-c3cccc(CNC(=O)c4cccc(C(=O)c5ccc(Cl)c(Cl)c5)c4)c3)s2)CCN1`: the IFI came to 16.2%. In turn, `CC(C)COc1ccc(Cl)cc1Cc1ccc(-c2nc3ccc(Cl)cc3[nH]2)o1` yielded an IFI of 19.1%. `c1ccc2[nH]c(-c3ccc(-c4ccc(CNCC5CCCO5)cc4)s3)nc2c1` (centres undefined) had an IFI of 6.86%. For `O=C(Nc1ccc(Cl)c(C(F)(F)F)c1)NC1CCN(CCCCCNC(=O)C2CC2c2ccc(Cl)c(Cl)c2)CC1` (centres undefined) the value was 17.1%. As for `COc1ccc(NCCCNc2ccnc3ccccc23)cc1`, the IFI worked out at 17.5%.

Compound `O=C(Nc1ccc(Cl)cc1)Nc1cccc(-c2cccc(-c3nc4cc(C(F)(F)F)ccc4[nH]3)c2)c1` showed an IFI of 9%. `COc1cc2nc(-c3ccc(Br)cc3)cc(N)c2cc1OC`: the IFI is 11.1%. Compound `CCSc1ccc(C)cc1CON1C(N)=NC(N)=NC1(C)C` showed an IFI of 6.34%. Consider `CCCCCc1ccc(NC(=O)Nc2ccc(Cn3ncc(N4CCCNCC4)c(Cl)c3=O)cc2)cc1`, for which the IFI worked out at 9.09%. Compound `Cc1cc(N[C@@H](Cc2ccccc2)C(=O)NCCCOC(C)C)nc(NCCc2ccc(F)cc2)n1` returned an IFI of 2.44%. To `O=C(NCCCCN1CCC(c2ccc3c(c2OCCCO)CCCC3)CC1)c1ccc(-c2ccc(C(F)(F)F)cc2)c(CO)c1` belongs 10.1%; to `CC(C)C[C@H](NC(=O)c1cc2ccccc2s1)C(=O)N[C@H]1CCN(Cc2ccc(OC3CCN(C)C3)c(Cl)c2)C1` (some centres undefined), 6.67%; to `COc1cccc(Nc2nccc(-c3c(-c4cccc(NC(=O)c5c(F)cccc5F)c4)nn4ccccc34)n2)c1`, 4.39%. For `COc1ccc(-c2cncc3ccc(C(=O)NCc4ccncc4)nc23)cc1` the value was 6.45%. `CCN(CCCN1CCCCC1)c1cc(C)nc(Nc2ccc(Cl)cc2C)n1` gave an IFI of 5%. Regarding `CCCCOc1ccc(-c2nc3ccccc3[nH]2)cc1`, the IFI came out at 2.14%.

For the compound `CCOC(=O)c1cc2c(CCN3C(=O)c4ccccc4C3=O)cn(C)c2cc1-c1ccncc1`, the IFI stood at 30.4%. `CC(C)Oc1ccc2ccccc2c1CNCCCCCCNCc1c(OC(C)C)ccc2ccccc12` had an IFI of 18.5%. For `CCn1c(C(C)C)cc2c3c(N)nc(N)nc3ccc21` the value was 2.88%; for `CC(Cc1ccc(NC(=O)COc2ccc(CC(C)NCCc3cccc(Cl)c3)cc2)cc1)NCCc1cccc(Cl)c1` (centres undefined), 32.4%; for `CCn1c(-c2nonc2N)nc2c(-c3cccc(NC(=O)Nc4ccccc4OC)c3)ncc(OCCCN)c21`, 20.5%. Turning to `CCN1CCC(N(Cc2ccc(-c3ccc(C(F)(F)F)cc3)cc2)C(=O)Cn2c(CCc3cccc(F)c3F)cc(=O)c3c2CCC3)CC1`, the IFI was determined as 4.96%. For `COc1c(CNCCCCCCNCc2c(OC)c(OC)c3ccccc3c2OC)c(OC)c2ccccc2c1OC` the value was 21.3%; for `CO/C(=C\C=C\c1cc2cc(Cl)c(Cl)cc2[nH]1)C(=O)NCCCNC12CC3CC(CC(C3)C1)C2`, 21.1%; for `CCN(CCNS(C)(=O)=O)c1ccc(N)c(C)c1`, 7.32%.

`FC(F)(F)c1cccc(CCNc2nccc(NCc3ccccc3Cl)n2)c1` returned an IFI of 8%. `Cn1c(N=C2NC3(c4ccccn4)NC(=Nc4nc5ccccc5n4C)NC3(c3ccccn3)N2)nc2ccccc21` (centres undefined): the IFI was 3.6%.

Source of the values: ChEMBL document CHEMBL1157539, “Thousands of chemical starting points for antimalarial lead identification” (Nature, 2010).
